# NR3A LBD binder: binders of NR3A ligand-binding domain, primary screen, biophysical, differential scanning fluorimetry, uHTS; Glutamate receptor ionotropic, NMDA 3A (GRIN3A) ligand-binding domain; NR3A LBD differential scanning fluorimetry, Tm shift; 0% = protein alone, 100% = glycine-bound protein; Tm shift relative to glycine control, % at 25 µM; 340,000 compounds, 2.5% hits;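 active = melting temperature shift of at least 10% of the positive control shift, at one fixed dose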
# Beta cell apopt: inhibitors of cytokine-induced beta cell apoptosis, primary screen, luminescence. INS-1E cytokine-induced death, ATP luminescence, 48 h; percent of positive-control rescue, neutral wells zero. protection from apoptosis, % (no concentration beside the values). 300,000 compounds, 0.8% hits;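 active = Every replicate reaches about 75%, or at least half do and their mean reaches it too, limit read from the data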;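 note: higher means more ATP so stronger rescue from cytokine killing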
# Mdm2 MdmX PPI: inhibitors of human Mdm2-MdmX association, primary screen, cell-based, luminescence, split luciferase, SaOS-2, uHTS. Protein Mdm4 (Homo sapiens) + E3 ubiquitin-protein ligase Mdm2 (Homo sapiens), …. SaOS-2 split-luciferase Mdm2/MdmX complementation. inhibition, % at 8 µM. 330,000 compounds, 3% hits. AID 485346, 2010;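 active = inhibition of at least 50% at 8 µM in the primary screen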
# Target sequence (O15151 whole entry, looked up): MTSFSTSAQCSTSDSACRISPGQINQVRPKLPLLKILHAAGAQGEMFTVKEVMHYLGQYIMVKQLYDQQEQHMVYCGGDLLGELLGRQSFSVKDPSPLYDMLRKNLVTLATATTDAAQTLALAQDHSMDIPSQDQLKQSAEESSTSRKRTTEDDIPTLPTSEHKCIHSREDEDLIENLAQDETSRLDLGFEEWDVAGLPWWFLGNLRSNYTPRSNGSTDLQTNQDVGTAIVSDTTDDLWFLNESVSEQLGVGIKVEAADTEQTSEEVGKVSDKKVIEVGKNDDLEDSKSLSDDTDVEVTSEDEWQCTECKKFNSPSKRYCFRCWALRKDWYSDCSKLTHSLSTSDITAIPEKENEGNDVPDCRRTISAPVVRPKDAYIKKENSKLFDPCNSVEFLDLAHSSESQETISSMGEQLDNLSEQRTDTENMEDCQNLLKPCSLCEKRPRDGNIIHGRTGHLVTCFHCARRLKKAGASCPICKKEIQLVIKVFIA
# Target sequence (Q00987 whole entry, looked up): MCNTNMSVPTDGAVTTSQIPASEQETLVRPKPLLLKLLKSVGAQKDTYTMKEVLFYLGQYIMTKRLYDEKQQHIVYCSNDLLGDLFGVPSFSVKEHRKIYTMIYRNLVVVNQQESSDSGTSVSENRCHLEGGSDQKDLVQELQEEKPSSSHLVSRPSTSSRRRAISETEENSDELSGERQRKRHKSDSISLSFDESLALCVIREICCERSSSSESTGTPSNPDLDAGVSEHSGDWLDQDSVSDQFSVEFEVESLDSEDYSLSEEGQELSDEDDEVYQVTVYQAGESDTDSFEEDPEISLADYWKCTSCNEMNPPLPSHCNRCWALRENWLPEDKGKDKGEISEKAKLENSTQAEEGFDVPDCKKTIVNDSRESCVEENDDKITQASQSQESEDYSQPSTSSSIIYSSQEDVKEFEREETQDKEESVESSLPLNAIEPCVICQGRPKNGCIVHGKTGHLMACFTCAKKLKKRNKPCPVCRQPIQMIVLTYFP
# SKKanGAS inh: S. pyogenes SKKanGAS growth inhibitors in kanamycin, primary screen, streptokinase expression inhibitor project, SKKanGAS strain, BacTiter-Glo luminescence | 300,000 compounds, 1.3% hits | 6 h | inhibition, % at 7.5 µM | AID 1662, 2009;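 active = mean replicate score, as percent of positive control median, at least 50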;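 note: strain carries kanamycin resistance gene driven by streptokinase promoter and grows in 40 µg/ml kanamycin; loss of luminescence reflects streptokinase promoter inhibition or plain growth inhibition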
# MPTP block: mitochondrial permeability transition pore inhibitors, primary screen, biochemical, isolated mouse mitochondria, absorbance; 360,000 compounds, 1.4% hits; inhibition, % at 10 µM; Ca2+ swelling absorbance, 30 min;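 active = inhibition of 50% or more, scaled per plate between neutral and stimulator controls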
# CSC inhib: cancer stem cell viability inhibitors, primary screen, luminescence | cancer stem cell-like cells viability | inhibition, % at 7.5 µM | 300,000 compounds, 1.1% hits; in the data active = inhibition above about 75%; tested in HMLE shEcad cells
# Mdm2-MdmX conf: Mdm2-MdmX complex disruptors, retested hits, confirmation, luminescence, single concentration; inhibition, % at 8 µM; AID 489028, 2010; 10,000 compounds, 55% hits; Mdm2-MdmX binding, luminescent assay; shares compounds with Mdm2 MdmX PPI; in the data active = inhibition above about 40%
# FLuc counter: full-length luciferase signal inhibition, confirmation, counter-screen for Mdm2/MdmX interaction inhibitor project, cell-based, single concentration, SaOS-2. shares compounds with Mdm2 MdmX PPI. SaOS-2 full-length luciferase counterscreen, luminescence. inhibition, % at 8 µM. 6,200 compounds, 77% hits. AID 504607, 2011;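 active = mean inhibition at 8 µM reaching about 37%, which flags the compound as non-specific, limit read from the data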;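 note: p53-null SaOS-2 cells with luciferase driven by a doxycycline-inducible promoter; compound on cells about two nights before reading with doxycycline added after day one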
# A number is an active result; 0 = inactive; ? = inconclusive; - = no result given. An excerpt weighted towards active compounds, which were near 6.9% of everything screened.
SMILES,NR3A LBD binder,Beta cell apopt,Mdm2 MdmX PPI,SKKanGAS inh,MPTP block,CSC inhib,Mdm2-MdmX conf,others
COc1ccc(C2CC(=O)N(C)c3ccccc3S2)cc1 (centres undefined),0,0,68,0,0,0,47,FLuc counter=97
Cc1ccc(C(=O)O/N=C(\N)c2ccc(Br)cc2)cc1,0,0,98,0,0,0,0,
O=C(C#Cc1ccccc1)c1ccc([N+](=O)[O-])cc1,0,-,96.7,0,0,-,82.0,FLuc counter=57.7
CCn1c(=O)cc(SCC(=O)Nc2cc(OC)c(OC)c(OC)c2)c2ccccc21,0,0,52.5,0,0,0,0,
Cc1ccc(C(=O)/C=C/c2ccc(F)cc2)o1,0,-,0,0,0,0,-,
COC(=O)c1ccc(COc2ccc(/C=C(\C#N)c3nc4ccccc4[nH]3)cc2OC)o1,0,0,0,0,0,0,-,
COc1ccc2[nH]c(C(=O)N3CCC(CO)(Cc4cccc(C(F)(F)F)c4)CC3)c(C)c2c1,0,0,0,0,0,0,-,
CCn1c(=O)cc(SCC(=O)Nc2ccc(C)cn2)c2ccccc21,0,0,100.4,0,0,0,69.5,FLuc counter=143.1
O=c1c(/C=N/OCc2ccc(Cl)cc2Cl)c[nH]n1-c1cccc(Cl)n1,0,0,0,0,0,93.5,-,
NC(=O)c1ccsc1NC(=O)CSc1n[nH]c(N)n1,0,0,0,-,0,0,-,
CCOC(=O)c1c(-c2ccccc2)oc2ccc(OCC(O)CNCCN(C)C)cc12 (centres undefined),0,0,95,0,0,0,48,FLuc counter=0
CC(OC(=O)c1ccc(S(=O)(=O)N2CCCCC2)cc1)C(=O)Nc1ccc(C(N)=O)cc1 (centres undefined),0,-,53.8,-,0,-,0,
CCCCCCSc1cc(-c2nc3cc(C)ccn3c2NC2CCCCC2)ccc1OC,0,0,0,0,0,0,-,
COc1ccc(C(=O)Nc2ncccc2C)cc1S(=O)(=O)N1CCCc2ccccc21,0,0,0,0,0,0,-,
N#CCC(=O)Nc1ccc(C(=O)OC(C(=O)Nc2cc(C(F)(F)F)ccc2Cl)c2ccccc2)cc1 (centres undefined),28.6,0,52.1,61.4,0,0,0,FLuc counter=70.5
O=C(CN1C(=O)c2cccc([N+](=O)[O-])c2C1=O)N1CCc2ccccc2C1,-,-,-,-,0,-,-,
O=C(NN=C1CCN(Cc2ccccc2)CC1)C(O)c1ccccc1 (centres undefined),0,0,0,0,0,0,-,
CCC1CCCCN1S(=O)(=O)c1ccc(NC(=O)c2nc(S(C)(=O)=O)ncc2Cl)cc1 (centres undefined),0,108,97,51,0,115,100,FLuc counter=0
CCCCNC(=O)C1(C)CCCCN1C(=O)c1ccc(F)c(C)c1 (centres undefined),-,-,-,-,0,-,-,
COc1cc2c(cc1OC)C(C)N(C(=O)c1cc(C)on1)CC2 (centres undefined),13.0,0,60.6,0,0,0,67.5,FLuc counter=82.0
COc1ccc(NC(=O)N2CCCC(c3nc(-c4ccc(OC)cc4)no3)C2)cc1 (centres undefined),0,0,0,0,0,0,-,
O=C(CN1C(=O)NC(Cc2c[nH]c3ccccc23)C1=O)Nc1cccc(S(=O)(=O)N2CCCC2)c1 (centres undefined),0,0,0,0,0,0,-,
CCc1nc2ccc(C(=O)N3CCCC(C(N)=O)C3)cn2c1N(C)Cc1ccc(OC)cc1 (centres undefined),-,-,-,-,0,-,-,
COc1cc2nc(Nc3ccc(F)cc3)nc(N)c2cc1OC,0,0,0,0,0,0,-,
Nc1cccc2c1C(=O)N(C(=O)/C=C/c1cccc(Br)c1)C2=O,0,-,-,0,0,-,-,
SMILES,NR3A LBD binder,Beta cell apopt,Mdm2 MdmX PPI,SKKanGAS inh,MPTP block,CSC inhib,Mdm2-MdmX conf,others
CCNC(=S)Nc1ccc(S(=O)(=O)Nc2cc(C)nc(C)n2)cc1,0,0,0,0,0,0,-,
Cc1ccc[n+](C(C)C(=O)c2ccc(Cl)cc2)c1 (centres undefined),0,0,0,0,0,0,-,
Cc1cccc(Oc2sc(C(=O)c3ccccc3)c(N)c2C#N)c1,0,0,58.1,0,0,0,0,FLuc counter=42.0
O=C(Nc1ccc(NC(=O)c2ccc(Cl)c(S(=O)(=O)N3CCOCC3)c2)cc1)c1ccccc1,0,0,57.6,0,0,0,44.6,FLuc counter=48.4
COCCCn1c(SCc2ccccc2)nc2cc(OC)c(OC)cc2c1=N,0,0,0,0,0,0,-,
CCOC(=O)c1cnc(-n2nc(C)cc2C)nc1NC1CCCCC1,0,-,86,83,0,0,92,FLuc counter=0
CCCCCC(=O)Nc1ccc2oc(-c3cncc(Br)c3)nc2c1,0,0,57.9,0,0,0,0,
O=C1[C@H](Oc2ccccc2)[C@@H](c2ccncc2)N1c1ccncc1,0,-,0,-,0,-,-,
COc1ccc(OCCCn2cc(/C=C3/C(=N)N4C=C(C)SC4=NC3=O)c3ccccc32)cc1,0,0,65,0,0,0,71,FLuc counter=69
Cc1cc(C)c2nc(NNC(=O)c3ccc(S(=O)(=O)N4CCCCC4)cc3)sc2c1,0,0,72,?,0,102,45,FLuc counter=47
CCOCCCNC(=O)c1ccc2c(c1)N=C(CC)c1cc(Br)ccc1S2,0,0,66,0,0,0,60,FLuc counter=113
COc1ccc2[nH]c3c(c2c1)CCN1C(=O)C(CC(=O)NCC24CC5CC(CC(C5)C2)C4)C[C@H](C(=O)N2CCOCC2)[C@@]31CCC1CCCC1 (some centres undefined),0,-,77.3,-,0,-,68.5,FLuc counter=43.3
COc1ccc(C2=Nn3c(nnc3-c3cc(C)[nH]n3)SC2)cc1,0,0,60,0,0,0,41,FLuc counter=100
Cn1c(=O)n(CCc2ccccc2)c(=O)c2c1nc1n2CCCN1CCc1ccccc1,0,0,65,0,0,0,0,
C[C@@H]1CN([C@H](C)CO)C(=O)c2cc(NC(=O)Cc3ccccc3)ccc2O[C@H]1CN(C)Cc1ccc(Oc2ccccc2)cc1,0,0,73,-,0,0,0,
C/C=C/C(=O)N1c2ccc(C)cc2C(C)=CC1(C)C,0,0,0,0,0,0,-,
Cn1c(N)c(C(=O)COC(=O)c2cc(C(F)(F)F)nc3ccccc23)c(=O)n(Cc2ccccc2)c1=O,0,0,50,-,-,0,0,
O=C(Nc1ccc(OC(=O)c2ccco2)cc1)c1ccco1,0,0,0,0,0,0,-,
Cc1ccc(S(=O)(=O)N2C[C@H]3C(=O)C[C@@H](c4ccccc4)N(S(=O)(=O)c4ccccc4C)[C@H]3C[C@H]2c2ccccc2)cc1,-,-,-,-,0,-,-,

# Source: PubChem (several laboratories)
